Results on eight compounds are retold here after PubChem BioAssay (Tox21).

Each structure is given as a SMILES string. Inconclusive results are not listed. The source made the active and inactive calls. Unless noted, the call rests on the fitted dose curve; in most records, active means well fitted curve in the direction sought with a large enough effect in the repeat runs; inconclusive means weak or mixed curves; inactive means no such curve, though single readings can be large; an effect the other way counts as inactive or inconclusive.

Assay [1] addresses Aryl hydrocarbon receptor (Homo sapiens) (UniProt P35869). Put plainly: qHTS assay to identify small molecule that activate the aryl hydrocarbon receptor (AhR) signaling pathway (AID 743085).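 Further: HG2L7.5c1 human HepG2 liver cells with stably integrated DRE-driven firefly reporter; series mostly up to about 70 µM; nearly all actives have a fitted effect of over 15% in size.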 The essentials:
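Stably transfected human liver carcinoma cells (HG2L7.5c1; 20 DRE-firefly luciferase) were incubated 5 h, dosed, and kept 24 h at 37C. Agonism was scored from increased luciferase luminescence.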
For orientation: qHTS replaces the single test concentration by a dilution series.

Assay [2] can be described thus: qHTS assay to identify small molecule that activate the aryl hydrocarbon receptor (AhR) signaling pathway - cell viability counter screen (AID 743086).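 Further: HepG2 liver cells carrying the AhR DRE luciferase reporter; series mostly up to about 70 µM; nearly all actives have a fitted effect of over 45% in size.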 The essentials:
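HepG2-AhR-luc (HG2L7.5c1) cells, 4000/well, were preincubated 5 h at 37C, exposed to compound in qHTS format for 24 hr at 37C, then given CellTiter-Fluor for 30 min; viability was read as fluorescence in the reporter wells.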

In assay [3] the target is Peroxisome proliferator-activated receptor gamma (Homo sapiens) (UniProt P37231). Put plainly: qHTS assay to identify small molecule agonists of the peroxisome proliferator-activated receptor gamma (PPARg) signaling pathway (AID 743094; active means well fitted activation curve with a large enough effect in the signal ratio in the repeat runs, not every such curve was filed as active; the % refers to the signal ratio). The procedure, abridged: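 GeneBLAzer PPARg UAS-bla HEK293H cells carrying a stably integrated beta-lactamase reporter were pre-incubated 5 h at 37C, then exposed to compounds in DMSO for 17 h at 37C; LiveBLAzer B/G FRET substrate was added for 1 h at room temperature and fluorescence read.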

Assay [4] shares this target. Put plainly: qHTS assay to identify small molecule antagonists of the peroxisome proliferator-activated receptor gamma (PPARg) signaling pathway (AID 743191; calls by dose curve; further: nearly all actives have a fitted effect of over 30% in size; further: potency means the concentration at half of the fitted maximal effect). The procedure, abridged: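 GeneBLAzer PPARg UAS-bla HEK293H cells carrying a UAS-driven beta-lactamase reporter were plated at 3000 cells/well, preincubated 5 h at 37C, then given compound for 17 h at 37C; LiveBLAzer B/G FRET substrate was read after 1 h at room temperature.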

Assay [5] is described as follows: qHTS assay to identify small molecule antagonists of the peroxisome proliferator-activated receptor gamma (PPARg) signaling pathway - cell viability counter screen (AID 743194). Further: nearly all actives have a fitted effect of over 55% in size. Conditions: Potency: co-treated with 50 nM rosiglitazone. The essentials:
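PPARg-UAS-bla HEK293H cells were plated, rested 5 h at 37 C, then treated with compounds plus rosiglitazone (50 nM final) for 17 h at 37 C; viability was then read by CellTiter-Glo luminescence after 30 min at room temperature.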

Assay [6] in a line: qHTS assay for small molecule agonists of the antioxidant response element (ARE) signaling pathway (AID 743202; active means well fitted activation curve with a large enough effect in the signal ratio in the repeat runs, not every such curve was filed as active; the % refers to the signal ratio). The essentials:
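Compounds delivered in DMSO to ARE-bla HepG2 cells (2,000 cells/well, pre-incubated 5 h) and left 16 h at 37 C. LiveBLAzer B/G FRET substrate then added for 2 h at RT before fluorescence reading.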

Assay [7] can be described thus: qHTS assay for small molecule agonists of the antioxidant response element (ARE) signaling pathway - cell viability counter screen (AID 743203; calls by dose curve; further: nearly all actives have a fitted effect of over 55% in size). The procedure, abridged: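 CellSensor ARE-bla HepG2 cells, 2,000 per well, rested 5 hrs at 37C/5% CO2, then exposed to compound in DMSO for 16 hrs; viability read as CellTiter-Glo luminescence after 30 min at room temperature, in the reporter wells.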

Assay [8] can be described thus: qHTS assay for small molecule activators of the heat shock response signaling pathway - cell viability counter screen (AID 743209). Further: nearly all actives have a fitted effect of over 50% in size. The procedure, abridged:
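CellSensor HSE-bla HeLa cells, plated overnight at 37 C/5% CO2, were exposed to compounds in DMSO for 5 h at 37 C. Viability was then read in the same wells by CellTiter-Glo luminescence after 30 min at room temperature.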

Assay [9] can be described thus: qHTS assay for small molecule activators of the heat shock response signaling pathway (AID 743210; active means well fitted activation curve with a large enough effect in the signal ratio in the repeat runs, with a control signal flat, not every such curve was filed as active; the % refers to the signal ratio;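 further: HeLa cells with beta-lactamase reporter driven by heat shock elements; series mostly up to about 63 µM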). The procedure, abridged: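 Reporter gene assay: HeLa cells stably bearing an HSE-bla construct, compound treatment 5 h at 37 C, LiveBLAzer substrate 2.5 h at RT, fluorescence intensity.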
Assay [10] in a line: qHTS assay to identify small molecule agonists of the peroxisome proliferator-activated receptor delta (PPARd) signaling pathway - cell viability counter screen (AID 743211). Further: nearly all actives have a fitted effect of over 55% in size. The essentials: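 In the same wells used for beta-lactamase reporter measurement, cytotoxicity is scored by CellTiter-Glo. HEK293H PPARd-bla cells receive compound for 17 h at 37C following a 5 h settling period.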

The target in assay [11] is Peroxisome proliferator-activated receptor delta (Homo sapiens) (UniProt Q03181). Put plainly: qHTS assay to identify small molecule agonists of the peroxisome proliferator-activated receptor delta (PPARd) signaling pathway (AID 743212; calls by dose curve). The procedure, abridged: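 A PPARd-bla HEK293H line with beta-lactamase under an Upstream Activator Sequence is treated with compounds at 37 C. Substrate loading for 2 h at room temperature precedes the fluorescence measurement.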

A short description of assay [12]: qHTS assay to identify small molecule antagonists of the peroxisome proliferator-activated receptor delta (PPARd) signaling pathway - cell viability counter screen (AID 743213). Further: nearly all actives have a fitted effect of over 50% in size. The essentials:
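Same-well viability: cells pre-incubated 5 h, dosed with compound plus 300 nM L165041, kept 17 h at 37 C, FRET substrate 2 h RT, then CellTiter-Glo 30 min RT and luminescence.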

The target of assay [13] is Peroxisome proliferator-activated receptor delta (Homo sapiens) (UniProt Q03181). Put plainly: qHTS assay to identify small molecule antagonists of the peroxisome proliferator-activated receptor delta (PPARd) signaling pathway (AID 743215; active means well fitted inhibition curve with a large enough effect in the signal ratio in the repeat runs, not every such curve was filed as active; the % refers to the signal ratio;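 further: cells stimulated with agonist L165041 at 300 nM final during compound exposure; series mostly up to about 62 µM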). The essentials:
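PPARd UAS-bla HEK293H cells were pre-incubated 5 h at 37 C, then given test compounds in DMSO plus agonist L165041 (300 nM final). After 17 h at 37 C, beta-lactamase FRET substrate was added; fluorescence read after 2 h at room temperature.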

Assay [14] has as its target Bile acid receptor (Homo sapiens) (UniProt Q96RI1). Put plainly: qHTS assay to identify small molecule antagonists of the farnesoid-X-receptor (FXR) signaling pathway (AID 743217; active means well fitted inhibition curve with a large enough effect in the signal ratio in the repeat runs, not every such curve was filed as active; the % refers to the signal ratio). The essentials:
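FXR-UAS-bla HEK 293T cells pre-incubated 5 h at 37 °C, then exposed to compounds with chenodeoxycholic acid (50 uM final) for 16 h at 37 °C. Beta-lactamase reporter read by LiveBLAzer B/G FRET substrate fluorescence after 2 h at room temperature.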

Assay [15] is described as follows: qHTS assay to identify small molecule agonists of the farnesoid-X-receptor (FXR) signaling pathway - cell viability counter screen (AID 743218). Further: nearly all actives have a fitted effect of over 45% in size. The essentials:
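FXR-UAS-bla HEK 293T cells, plated 5 h at 37 C, were exposed to compounds for 16 h at 37 C. CellTiter-Glo was then added to the same wells as the bla readout; luminescence read after 30 min at room temperature.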

Assay [16] concerns the target Bile acid receptor (Homo sapiens) (UniProt Q96RI1). Put plainly: qHTS assay to identify small molecule agonists of the farnesoid-X-receptor (FXR) signaling pathway (AID 743220; active means well fitted activation curve with a large enough effect in the signal ratio in the repeat runs, not every such curve was filed as active; the % refers to the signal ratio). The essentials:
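Beta-lactamase reporter under UAS control in GeneBLAzer FXR HEK 293T cells (5000/well) measured with LiveBLAzer FRET substrate after 2 h at room temperature. Compound exposure lasted 16 h at 37C.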

Assay [17] is described as follows: qHTS assay to identify small molecule antagonists of the farnesoid-X-receptor (FXR) signaling pathway - cell viability counter screen (AID 743221; active means well fitted cell-killing curve with a large enough effect in the repeat runs, not every such curve was filed as active; further: nearly all actives have a fitted effect of over 50% in size). The essentials:
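Here viability was scored by luminescence after CellTiter-Glo addition to wells already read for beta-lactamase. Prior treatment: compound plus CDCA (50 uM final), 16 h, 37 C, HEK 293T FXR-bla cells.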

Assay [18] is described as follows: qHTS assay to identify small molecule agonists of the vitamin D receptor (VDR) signaling pathway - cell viability counter screen (AID 743224). Further: series mostly up to about 63 µM; nearly all actives have a fitted effect of over 50% in size. The essentials: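 VDR-bla cells were preincubated 4 h at 37C/5% CO2, then exposed to compounds for 16 h. After the 2 h room-temperature bla FRET read, CellTiter-Glo was added to the same wells and luminescence read after 30 min.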

The target of assay [19] is Vitamin D3 receptor (Homo sapiens) (UniProt P11473). Put plainly: qHTS assay to identify small molecule agonists of the vitamin D receptor (VDR) signaling pathway (AID 743222; calls by dose curve). The essentials: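 VDR-bla cells were plated 4 h at 37C/5% CO2, then exposed to compounds in DMSO for 16 h. After LiveBLAzer B/G FRET substrate addition and 2 h at room temperature, beta-lactamase reporter fluorescence was read.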

The target is the same in assay [20]. Put plainly: qHTS assay to identify small molecule antagonists of the vitamin D receptor (VDR) signaling pathway (AID 743223; active means well fitted inhibition curve with a large enough effect in the signal ratio in the repeat runs, not every such curve was filed as active; the % refers to the signal ratio). The essentials:
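Inhibition of agonist-driven VDR signalling is scored in VDR-bla cells: 3 nM final 1alpha,25-dihydroxyvitamin D3 plus compound, 16 h at 37C, then beta-lactamase detection by FRET substrate fluorescence after 2 h.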

Vitamin D3 receptor (Homo sapiens), sequence (P11473 whole entry, looked up): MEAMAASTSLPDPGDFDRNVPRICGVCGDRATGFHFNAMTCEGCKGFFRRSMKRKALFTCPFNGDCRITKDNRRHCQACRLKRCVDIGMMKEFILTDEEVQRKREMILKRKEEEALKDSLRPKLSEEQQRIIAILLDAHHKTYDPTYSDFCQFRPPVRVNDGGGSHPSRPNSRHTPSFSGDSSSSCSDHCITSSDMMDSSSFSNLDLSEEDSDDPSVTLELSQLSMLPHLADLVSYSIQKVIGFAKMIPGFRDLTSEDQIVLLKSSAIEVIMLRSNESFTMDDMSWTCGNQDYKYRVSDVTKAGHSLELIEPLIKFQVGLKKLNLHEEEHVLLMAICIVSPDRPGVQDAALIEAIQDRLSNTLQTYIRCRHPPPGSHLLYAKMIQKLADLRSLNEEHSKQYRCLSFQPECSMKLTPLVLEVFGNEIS
Aryl hydrocarbon receptor (Homo sapiens), sequence (P35869 whole entry, looked up): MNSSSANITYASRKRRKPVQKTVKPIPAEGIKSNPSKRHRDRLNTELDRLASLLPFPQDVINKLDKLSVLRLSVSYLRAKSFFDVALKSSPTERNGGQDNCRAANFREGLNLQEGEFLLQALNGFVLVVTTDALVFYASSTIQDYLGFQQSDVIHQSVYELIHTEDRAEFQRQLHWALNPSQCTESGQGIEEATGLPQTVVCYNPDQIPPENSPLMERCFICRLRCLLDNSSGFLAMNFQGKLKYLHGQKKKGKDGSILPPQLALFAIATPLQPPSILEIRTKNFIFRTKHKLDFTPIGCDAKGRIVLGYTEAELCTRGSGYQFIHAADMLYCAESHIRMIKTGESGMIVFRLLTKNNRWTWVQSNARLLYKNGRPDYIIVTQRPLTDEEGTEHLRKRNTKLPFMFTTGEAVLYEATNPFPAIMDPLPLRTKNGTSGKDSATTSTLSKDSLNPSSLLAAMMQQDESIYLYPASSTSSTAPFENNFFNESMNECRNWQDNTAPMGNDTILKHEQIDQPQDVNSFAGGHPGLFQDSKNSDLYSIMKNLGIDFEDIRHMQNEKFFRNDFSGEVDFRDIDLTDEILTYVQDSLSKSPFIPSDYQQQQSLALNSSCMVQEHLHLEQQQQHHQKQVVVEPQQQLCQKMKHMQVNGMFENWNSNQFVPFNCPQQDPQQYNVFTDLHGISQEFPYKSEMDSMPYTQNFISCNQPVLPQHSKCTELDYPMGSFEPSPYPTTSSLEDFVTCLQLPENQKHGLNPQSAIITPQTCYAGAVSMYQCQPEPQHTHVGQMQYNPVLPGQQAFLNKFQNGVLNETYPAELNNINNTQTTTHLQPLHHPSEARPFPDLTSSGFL
Bile acid receptor (Homo sapiens), sequence (Q96RI1 whole entry, looked up): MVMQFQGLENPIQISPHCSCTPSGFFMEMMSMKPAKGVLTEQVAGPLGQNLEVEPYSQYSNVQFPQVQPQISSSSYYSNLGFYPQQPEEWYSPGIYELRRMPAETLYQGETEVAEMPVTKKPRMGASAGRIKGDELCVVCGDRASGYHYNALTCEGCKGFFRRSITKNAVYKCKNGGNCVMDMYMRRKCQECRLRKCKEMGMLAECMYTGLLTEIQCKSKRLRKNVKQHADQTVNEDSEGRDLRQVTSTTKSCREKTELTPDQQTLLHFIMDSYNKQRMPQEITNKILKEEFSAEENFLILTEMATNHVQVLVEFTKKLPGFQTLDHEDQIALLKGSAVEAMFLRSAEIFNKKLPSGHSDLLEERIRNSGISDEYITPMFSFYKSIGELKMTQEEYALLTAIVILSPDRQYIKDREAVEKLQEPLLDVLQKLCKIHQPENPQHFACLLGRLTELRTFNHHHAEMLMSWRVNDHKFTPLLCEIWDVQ
Peroxisome proliferator-activated receptor gamma (Homo sapiens), sequence (P37231 whole entry, looked up): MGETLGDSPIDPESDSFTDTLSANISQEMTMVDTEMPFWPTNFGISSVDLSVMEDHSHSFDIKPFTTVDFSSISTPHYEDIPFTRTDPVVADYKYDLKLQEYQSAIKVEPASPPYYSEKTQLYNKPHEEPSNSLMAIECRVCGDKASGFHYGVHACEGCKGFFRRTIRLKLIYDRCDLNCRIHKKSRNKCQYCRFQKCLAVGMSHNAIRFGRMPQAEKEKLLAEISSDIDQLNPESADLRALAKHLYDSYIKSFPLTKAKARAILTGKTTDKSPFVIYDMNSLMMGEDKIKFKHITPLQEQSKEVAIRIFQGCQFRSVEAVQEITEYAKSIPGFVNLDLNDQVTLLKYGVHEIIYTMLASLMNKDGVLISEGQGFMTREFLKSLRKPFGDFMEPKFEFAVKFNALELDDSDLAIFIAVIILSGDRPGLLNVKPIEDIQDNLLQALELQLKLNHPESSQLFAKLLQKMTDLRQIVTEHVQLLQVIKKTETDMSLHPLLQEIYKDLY
Peroxisome proliferator-activated receptor delta (Homo sapiens), sequence (Q03181 whole entry, looked up): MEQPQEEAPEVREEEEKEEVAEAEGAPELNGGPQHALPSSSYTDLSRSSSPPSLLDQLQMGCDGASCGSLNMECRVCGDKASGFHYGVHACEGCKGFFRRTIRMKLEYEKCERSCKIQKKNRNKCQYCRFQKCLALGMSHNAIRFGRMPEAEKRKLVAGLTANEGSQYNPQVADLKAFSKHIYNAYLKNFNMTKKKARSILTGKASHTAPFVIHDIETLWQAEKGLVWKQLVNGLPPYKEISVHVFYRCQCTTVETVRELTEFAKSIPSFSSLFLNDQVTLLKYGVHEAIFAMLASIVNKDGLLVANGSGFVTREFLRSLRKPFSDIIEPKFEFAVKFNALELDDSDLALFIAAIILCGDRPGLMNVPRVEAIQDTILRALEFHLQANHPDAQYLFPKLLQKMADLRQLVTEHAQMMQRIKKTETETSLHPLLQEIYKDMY

With `Cn1c(CCCC(=O)O)nc2cc(N(CCCl)CCCl)ccc21`, the Potency result in [1], in assay [2], in assay [4], in assay [5], in assay [6] and in [7] was “inactive” throughout. The Potency entry in [8], in [9], in assay [10], in [12], in assay [13] and in assay [15] was “inactive” throughout. The Potency entry in assay [17] and in [18] was “inactive” in each case. Further, the compound was called inactive in [3], in assay [11], in assay [14] and in assay [16].
On to `CCCCCCCCSC(=O)Oc1cc(Cl)nnc1-c1ccccc1`, for which the Potency result in assay [1], in assay [2], in assay [5], in assay [6], in assay [7] and in assay [8] was “inactive” in each case. For the same compound, the Potency entry in [9], in [10], in [12], in [13], in [15] and in assay [17] was “inactive” in each case. Further, the Potency result in assay [18] was “inactive”. Besides, the compound was called inactive in assay [3], in assay [11], in [19] and in assay [20]. In assay [4], the Potency was 43.6 µM (active).
Take `NCC1(CC(=O)O)CCCCC1`: the Potency entry in [1], in assay [2], in assay [4], in assay [5], in assay [6] and in assay [7] was “inactive” in each case. For the same compound, the Potency result in [9], in assay [10], in assay [12], in [15], in assay [17] and in assay [18] was “inactive” throughout. In addition, the result in assay [3], in assay [11] and in assay [19] was inactive.
As for `N#CN`, the Potency result in assay [1], in assay [2], in assay [4], in assay [5], in [6] and in assay [7] was “inactive” each time. Moreover, the Potency result in assay [9], in assay [10], in [12], in assay [15], in [17] and in assay [18] was “inactive” in each case. The result in assay [3], in assay [11], in assay [19] and in [20] was inactive.
Turning to `COC(=O)c1ccccc1CS(=O)(=O)NC(=O)Nc1nc(OC)cc(OC)n1`, the Potency entry in assay [1], in assay [2], in assay [4], in [5], in [6] and in assay [7] was “inactive” throughout. The Potency entry in assay [8], in [9], in assay [10], in assay [12], in assay [13] and in [15] was “inactive” each time. In addition, the Potency result in assay [17] and in [18] was “inactive” each time. The call in assay [3], in assay [11], in assay [14], in assay [16], in assay [19] and in assay [20] was inactive.
For the compound `C[C@@H](N)[C@@H](O)c1ccccc1`, the Potency result in assay [1], in [2], in assay [4], in assay [5], in assay [6] and in assay [7] was “inactive” throughout. In addition, the Potency result in assay [8], in assay [10], in assay [15], in assay [17] and in assay [18] was “inactive” in each case. Besides, the compound was classed as inactive in [3] and in [11].
For the compound `CN(C)CCN(C)C`, the Potency result in [1], in [2], in [4], in assay [5], in assay [6] and in assay [7] was “inactive” throughout. The Potency entry in [10], in assay [12], in [15], in assay [17] and in [18] was “inactive” each time. Moreover, the result in [3], in assay [11], in assay [14], in assay [16], in assay [19] and in assay [20] was inactive.
For `COc1cc(CCN)cc(OC)c1OC`, the Potency result in assay [1], in [2], in [4], in assay [5], in [6] and in assay [7] was “inactive” in each case. The Potency result in assay [8], in assay [9], in [10], in assay [12], in assay [15] and in assay [17] was “inactive” in each case. In addition, the Potency result in [18] was “inactive”. The result in assay [3], in assay [11], in assay [14], in [16] and in assay [20] was inactive.
